Assay [1] is described as follows: NCI Yeast Anticancer Drug Screen. Data for the rad50 strain (AID 155).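 Note: 0% = growth of vehicle-only cultures of the same strain.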 The settings on record: S. cerevisiae rad50 strain growth inhibition, active compounds read high. Summed up:
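DNA repair mutant yeast, compound exposure, growth read-out; inhibition is taken relative to vehicle.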

A short description of assay [2]: NCI Yeast Anticancer Drug Screen. Data for the mec2-1 strain (AID 157). The settings on record: S. cerevisiae mec2-1 strain, active compounds read high. Summed up: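 mec2-1 yeast strain, carrying an alteration in DNA damage repair or cell cycle control, was exposed to compounds; growth inhibition was measured relative to vehicle-treated controls.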
Assay [3] in a line: NCI Yeast Anticancer Drug Screen. Data for the sgs1 mgt1 strain (AID 161).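 Note: 0% = growth of cultures given vehicle only.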 Conditions: S. cerevisiae sgs1 mgt1 strain, active compounds read high. The procedure, abridged:
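Growth of a repair-deficient yeast mutant was monitored after compound treatment and expressed as inhibition relative to vehicle-treated cultures.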

Assay [4] in a line: NCI Yeast Anticancer Drug Screen. Data for the cln2 rad14 strain (AID 165).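 Note: 0% = growth equal to vehicle treated cultures.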 The settings on record: S. cerevisiae cln2 rad14 strain, active compounds read high. The procedure, abridged: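 Yeast carrying cln2 and rad14 alterations (cell cycle control and DNA damage repair) were exposed to compounds. Growth inhibition was measured against vehicle-treated controls.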
Assay [5] in a line: NCI Yeast Anticancer Drug Screen. Data for the bub3 strain (AID 167). Conditions: S. cerevisiae bub3 mutant strain, active compounds read high. Summed up: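 In this screen, a yeast mutant lacking normal mitotic checkpoint function is challenged with compound. Relative growth versus vehicle gives the inhibition value.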
Assay [6] can be described thus: NCI Yeast Anticancer Drug Screen. Data for the mlh1 rad18 strain (AID 175). The settings on record: S. cerevisiae mlh1 rad18 strain growth inhibition, active compounds read high. Summed up: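 Growth inhibition of the yeast strain was measured after compound exposure and expressed relative to vehicle-treated controls. The strain carries defined defects in DNA damage repair.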

Setting [7] is: at 5.0 µM (retest, dose inferred, filed as 0.5).
Where [8] appears, read: at 50.0 µM (retest, dose inferred, filed as 5.0).

About 79,000 compounds went through this panel and 15% of them were active in at least one assay; those are over-represented in the sample as a whole. A number with no mark means an inactive call. The source made the active and inactive calls. Cut-off read from the data, not from the text of the source: active = growth inhibition above about 70%; inactive = the rest.

Regarding `OC1(c2ccccc2)CCC2CCCCC2C1` (stereo not given), the growth inhibition in assay [1] (setting [7]) was 3%; in assay [1] (setting [8]), 32%; in assay [1] (at 50.0 µM), 94.4% (active); in assay [2] (setting [7]) it was -4%; in assay [2] (setting [8]), 52%; in assay [2] (at 50.0 µM), 96.5% (active). Besides, the growth inhibition in assay [3] (setting [7]) was 2%; in assay [3] (setting [8]), 69%; in assay [3] (at 50.0 µM), 90.5% (active); in assay [4] (setting [7]), -10%; in assay [4] (setting [8]) it was 8%; in assay [4] (at 50.0 µM), 89.5% (active). Also, the growth inhibition in assay [5] (setting [7]) was 4%; in assay [5] (setting [8]) it was 49%; in assay [5] (at 50.0 µM), 88.5% (active); in assay [6] (setting [7]), -14%; in assay [6] (setting [8]), 63%; in assay [6] (at 50.0 µM), 81.2% (active).

Take `COC(=O)c1ccc2c(c1)C(O)NC(=O)O2` (stereo not given): the growth inhibition in assay [1] (setting [7]) is 16%; in assay [1] (setting [8]), 97% (active); in assay [1] (at 50.0 µM) it was 98.5% (active); in assay [2] (setting [7]), 15%; in assay [2] (setting [8]), 97% (active); in assay [2] (at 50.0 µM), 98% (active). Besides, the growth inhibition is 15% in assay [3] (setting [7]); 98% (active) in assay [3] (setting [8]); 98.9% (active) in assay [3] (at 50.0 µM); 18% in assay [4] (setting [7]); 98% (active) in assay [4] (setting [8]); 98.5% (active) in assay [4] (at 50.0 µM). The growth inhibition was 3% in assay [5] (setting [7]); 95% (active) in assay [5] (setting [8]); 98.6% (active) in assay [5] (at 50.0 µM); 21% in assay [6] (setting [7]); 97% (active) in assay [6] (setting [8]); 98.5% (active) in assay [6] (at 50.0 µM).

For the molecule `COC1CCCCC1C(=O)C(C#N)C1CCCCC1C1CCCCC1` (stereo not given), the growth inhibition in assay [1] (setting [7]) was 4%; in assay [1] (setting [8]), -2%; in assay [1] (at 50.0 µM), 96% (active); in assay [2] (setting [7]) it was 3%; in assay [2] (setting [8]) it was -6%; in assay [2] (at 50.0 µM) it was 95.5% (active). The growth inhibition was 7% in assay [3] (setting [7]); 7% in assay [3] (setting [8]); 97% (active) in assay [3] (at 50.0 µM); -5% in assay [4] (setting [7]); 0% in assay [4] (setting [8]); 98.5% (active) in assay [4] (at 50.0 µM). Further, the growth inhibition in assay [5] (setting [7]) is -3%; in assay [5] (setting [8]), -3%; in assay [5] (at 50.0 µM) it was 96.7% (active); in assay [6] (setting [7]) it was 0%; in assay [6] (setting [8]), 3%; in assay [6] (at 50.0 µM), 98.3% (active).

For the molecule `CCCN(CCC)c1ccc(/C=C/c2ccnc3ccccc23)cc1`, the growth inhibition in assay [1] (setting [7]) was 9%; in assay [1] (setting [8]), 74% (active); in assay [1] (at 50.0 µM), 91.2% (active); in assay [2] (setting [7]), -10%; in assay [2] (setting [8]) it was 88% (active); in assay [2] (at 50.0 µM), 92% (active). Moreover, the growth inhibition is -4% in assay [3] (setting [7]); 82% (active) in assay [3] (setting [8]); 92.7% (active) in assay [3] (at 50.0 µM); -18% in assay [4] (setting [7]); 60% in assay [4] (setting [8]); 58% in assay [4] (at 50.0 µM). The growth inhibition was -12% in assay [5] (setting [7]); 88% (active) in assay [5] (setting [8]); 92% (active) in assay [5] (at 50.0 µM); -7% in assay [6] (setting [7]); 86% (active) in assay [6] (setting [8]); 89.7% (active) in assay [6] (at 50.0 µM).

As for `O=C1c2cc([N+](=O)[O-])ccc2-c2cc([N+](=O)[O-])ccc21`, the growth inhibition in assay [1] (setting [7]) was 44%; in assay [1] (setting [8]) it was 32%; in assay [1] (at 50.0 µM), 91.2% (active); in assay [2] (setting [7]), 39%; in assay [2] (setting [8]), 39%; in assay [2] (at 50.0 µM), 92.8% (active). For the same molecule, the growth inhibition in assay [3] (setting [7]) was 73% (active); in assay [3] (setting [8]), 97% (active); in assay [3] (at 50.0 µM) it was 93.3% (active); in assay [4] (setting [7]), 46%; in assay [4] (setting [8]), 99% (active); in assay [4] (at 50.0 µM), 68%. For the same molecule, the growth inhibition was 80% (active) in assay [5] (setting [7]); 97% (active) in assay [5] (setting [8]); 91.2% (active) in assay [5] (at 50.0 µM); 21% in assay [6] (setting [7]); 34% in assay [6] (setting [8]); 74.5% (active) in assay [6] (at 50.0 µM).

In the case of `O=C(Cn1nnc2ccccc21)N1CCN(c2ccccc2)CC1`, the growth inhibition was -2% in assay [1] (setting [7]); 3% in assay [1] (setting [8]); 32.8% in assay [1] (at 50.0 µM); 4% in assay [2] (setting [7]); 3% in assay [2] (setting [8]); 33.8% in assay [2] (at 50.0 µM). The growth inhibition in assay [3] (setting [7]) was -1%; in assay [3] (setting [8]), 5%; in assay [3] (at 50.0 µM), -2.35%; in assay [4] (setting [7]), -6%; in assay [4] (setting [8]), 3%; in assay [4] (at 50.0 µM), 43.8%. Moreover, the growth inhibition in assay [5] (setting [7]) was -1%; in assay [5] (setting [8]) it was 1%; in assay [5] (at 50.0 µM), 14.9%; in assay [6] (setting [7]), -3%; in assay [6] (setting [8]) it was 3%; in assay [6] (at 50.0 µM), -7.75%.

For the molecule `CCOP(=O)(OCC)C(=C1C=C(C(C)(C)C)C(=O)C(C(C)(C)C)=C1)P(=O)(OCC)OCC`, the growth inhibition in assay [1] (setting [7]) was 2%; in assay [1] (setting [8]), 97% (active); in assay [1] (at 50.0 µM), 98.2% (active); in assay [2] (setting [7]), -15%; in assay [2] (setting [8]) it was 99% (active); in assay [2] (at 50.0 µM), 96.8% (active). The growth inhibition in assay [3] (setting [7]) was 0%; in assay [3] (setting [8]) it was 89% (active); in assay [3] (at 50.0 µM) it was 98.8% (active); in assay [4] (setting [7]), -4%; in assay [4] (setting [8]), 99% (active); in assay [4] (at 50.0 µM) it was 97.2% (active). Moreover, the growth inhibition in assay [5] (setting [7]) was 5%; in assay [5] (setting [8]), 99% (active); in assay [5] (at 50.0 µM) it was 97.2% (active); in assay [6] (setting [7]), -12%; in assay [6] (setting [8]), 98% (active); in assay [6] (at 50.0 µM) it was 96.8% (active).

In the case of `COC(=O)c1cccc2c3ccccc3c3ccccc3c12`, the growth inhibition in assay [1] (setting [7]) was 6%; in assay [1] (setting [8]) it was 98% (active); in assay [1] (at 50.0 µM) it was 97.1% (active); in assay [2] (setting [7]), 15%; in assay [2] (setting [8]) it was 98% (active); in assay [2] (at 50.0 µM), 99.5% (active). For the same molecule, the growth inhibition in assay [3] (setting [7]) is 8%; in assay [3] (setting [8]), 99% (active); in assay [3] (at 50.0 µM) it was 99.2% (active); in assay [4] (setting [7]), 6%; in assay [4] (setting [8]), 97% (active); in assay [4] (at 50.0 µM), 99.5% (active). The growth inhibition was 12% in assay [5] (setting [7]); 97% (active) in assay [5] (setting [8]); 97.8% (active) in assay [5] (at 50.0 µM); 9% in assay [6] (setting [7]); 99% (active) in assay [6] (setting [8]); 99.2% (active) in assay [6] (at 50.0 µM).

As to `Nc1ccc(Cl)c2cccnc12`, the growth inhibition is 11% in assay [1] (setting [7]); 92% (active) in assay [1] (setting [8]); 97.5% (active) in assay [1] (at 50.0 µM); 4% in assay [2] (setting [7]); 94% (active) in assay [2] (setting [8]); 35.5% in assay [2] (at 50.0 µM). The growth inhibition in assay [3] (setting [7]) was 5%; in assay [3] (setting [8]), 89% (active); in assay [3] (at 50.0 µM) it was 86.7% (active); in assay [4] (setting [7]) it was 0%; in assay [4] (setting [8]), 46%; in assay [4] (at 50.0 µM) it was 87.2% (active). Besides, the growth inhibition in assay [5] (setting [7]) was 0%; in assay [5] (setting [8]) it was 90% (active); in assay [5] (at 50.0 µM), 15.2%; in assay [6] (setting [7]), 7%; in assay [6] (setting [8]) it was 94% (active); in assay [6] (at 50.0 µM) it was 91.9% (active).

Consider `C/C=C(\C)[C@H](O)C(COCc1ccccc1)NS(=O)(=O)c1ccc(C)cc1` (stereo not given in full), for which the growth inhibition in assay [1] (setting [7]) was -5%; in assay [1] (setting [8]), 44%; in assay [1] (at 50.0 µM) it was 30.1%; in assay [2] (setting [7]), -3%; in assay [2] (setting [8]), 26%; in assay [2] (at 50.0 µM) it was 98.5% (active). The growth inhibition in assay [3] (setting [7]) was -7%; in assay [3] (setting [8]) it was 43%; in assay [3] (at 50.0 µM) it was 36.8%; in assay [4] (setting [7]) it was -2%; in assay [4] (setting [8]), 47%; in assay [4] (at 50.0 µM), 22.6%. The growth inhibition in assay [5] (setting [7]) is -3%; in assay [5] (setting [8]) it was 51%; in assay [5] (at 50.0 µM), 97.5% (active); in assay [6] (setting [7]), -4%; in assay [6] (setting [8]), 36%; in assay [6] (at 50.0 µM), 58.5%.

(Values after PubChem BioAssay (NCI).)
